# From the supplement of paper PMC8728848
# About 410 targets per protein were measured; listed, in parts, are those with the strongest signals and a random draw of the rest.
# Key:
# Experiment in all cases: glycan array binding signal (z-score within array); higher = stronger binding
# Conditions in all cases: glycan notation: IUPAC condensed, linker removed
# [1] = target: Fuc(a1-2)Gal(b1-3)GalNAc(b1-3)Gal(a1-4)Gal(b1-4)Glc
# Summary of the method: (§1)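 The Consortium for Functional Glycomics database supplied 3228 glycan arrays, of which those lacking an available protein sequence were dropped. The binding signal, a within-array Z-score, was averaged across arrays of the same protein sequence and across linkers. Negative scores can be read as non-binding.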
# [2] = target: Fuc(a1-2)Gal(b1-3)GlcNAc(b1-3)Gal(b1-4)Glc
# Summary of the method: as §1
# [3] = target: Fuc(a1-2)Gal(b1-3)GlcNAc(b1-3)GalNAc
# Summary of the method: as §1
# [4] = target: Fuc(a1-2)Gal(b1-3)[Fuc(a1-4)]GlcNAc(b1-3)[Fuc(a1-3)[Gal(b1-4)]GlcNAc(b1-6)]Gal(b1-4)Glc
# Summary of the method: as §1
# Fuc(a1-2)Gal(b1-4)Glc = target: Fuc(a1-2)Gal(b1-4)Glc
# Summary of the method: as §1
# Fuc(a1-2)Gal(b1-4)Glc6S = target: Fuc(a1-2)Gal(b1-4)Glc6S
# Summary of the method: as §1
# [5] = target: Fuc(a1-2)Gal(b1-4)GlcNAc(b1-3)Gal(b1-4)GlcNAc
# Summary of the method: as §1
# [6] = target: Fuc(a1-2)Gal(b1-4)GlcNAc(b1-3)Gal(b1-4)GlcNAc(b1-3)Gal(b1-4)GlcNAc
# Summary of the method: as §1
# [7] = target: Fuc(a1-2)Gal(b1-4)[Fuc(a1-3)]GlcNAc
# Summary of the method: as §1
# [8] = target: Fuc(a1-2)Gal(b1-4)[Fuc(a1-3)]GlcNAc(b1-2)Man(a1-3)[Fuc(a1-2)Gal(b1-4)[Fuc(a1-3)]GlcNAc(b1-2)Man(a1-6)]Man(b1-4)GlcNAc(b1-4)[Fuc(a1-6)]GlcNAc
# Summary of the method: as §1
# [9] = target: Fuc(a1-2)Gal(b1-4)[Fuc(a1-3)]GlcNAc(b1-2)[Fuc(a1-2)Gal(b1-4)[Fuc(a1-3)]GlcNAc(b1-4)]Man(a1-3)[Fuc(a1-2)Gal(b1-4)[Fuc(a1-3)]GlcNAc(b1-2)Man(a1-6)]Man(b1-4)GlcNAc(b1-4)GlcNAc
# Summary of the method: as §1
# [10] = target: Fuc(a1-2)Gal(b1-4)[Fuc(a1-3)]GlcNAc(b1-3)Gal(b1-4)[Fuc(a1-3)]GlcNAc
# Summary of the method: as §1
# [11] = target: Fuc(a1-2)Gal(b1-4)[Fuc(a1-3)]GlcNAc(b1-3)Gal(b1-4)[Fuc(a1-3)]GlcNAc(b1-3)Gal(b1-4)[Fuc(a1-3)]GlcNAc
# Summary of the method: as §1
# [12] = target: Fuc(a1-2)[Gal(a1-3)]Gal(b1-3)GlcNAc
# Summary of the method: as §1
# [13] = target: Fuc(a1-2)[Gal(a1-3)]Gal(b1-3)GlcNAc(b1-2)Man(a1-3)[Fuc(a1-2)[Gal(a1-3)]Gal(b1-3)GlcNAc(b1-2)Man(a1-6)]Man(b1-4)GlcNAc(b1-4)[Fuc(a1-6)]GlcNAc
# Summary of the method: as §1
# [14] = target: Fuc(a1-2)[Gal(a1-3)]Gal(b1-4)GlcNAc(b1-2)Man
# Summary of the method: as §1
# [15] = target: Fuc(a1-2)[GalNAc(a1-3)]Gal(b1-3)GalNAc(a1-3)[Fuc(a1-2)]Gal(b1-4)GlcNAc
# Summary of the method: as §1
# [16] = target: Fuc(a1-2)[GalNAc(a1-4)]Gal(b1-4)GlcNAc
# Summary of the method: as §1
# [17] = target: Fuc(a1-3)[Gal(b1-4)]GlcNAc
# Summary of the method: as §1
# [18] = target: Fuc(a1-3)[Gal(b1-4)]GlcNAc(b1-3)Gal(b1-4)[Fuc(a1-3)]GlcNAc(b1-3)Gal(b1-4)[Fuc(a1-3)]GlcNAc
# Summary of the method: as §1
# Gal(a1-3)Gal = target: Gal(a1-3)Gal
# Summary of the method: as §1
# Gal(b1-2)Gal = target: Gal(b1-2)Gal
# Summary of the method: as §1
# [19] = target: Gal(b1-3)GlcNAc(a1-6)Gal(b1-4)GlcNAc
# Summary of the method: as §1
# [20] = target: Gal(b1-3)GlcNAc(b1-2)Man(a1-3)[GlcNAc(b1-4)][Gal(b1-3)GlcNAc(b1-2)Man(a1-6)]Man(b1-4)GlcNAc(b1-4)GlcNAc
# Summary of the method: as §1
# [21] = target: Gal(b1-3)GlcNAc(b1-3)Gal(b1-4)GlcNAc
# Summary of the method: as §1
# [22] = target: Gal(b1-3)GlcNAc(b1-3)Gal(b1-4)[Fuc(a1-3)]GlcNAc(b1-6)[Gal(b1-3)GlcNAc(b1-3)]Gal(b1-4)Glc
# Summary of the method: as §1
# Gal(b1-3)GlcNAc6S = target: Gal(b1-3)GlcNAc6S
# Summary of the method: as §1
# [23] = target: Gal(b1-3)[Fuc(a1-4)]GlcNAc(b1-3)Gal(b1-3)[Fuc(a1-4)]GlcNAc
# Summary of the method: as §1
# [24] = target: Gal(b1-3)[Fuc(a1-4)]GlcNAc(b1-3)Gal(b1-4)[Fuc(a1-3)]GlcNAc
# Summary of the method: as §1
# Gal(b1-4)GlcNAc = target: Gal(b1-4)GlcNAc
# Summary of the method: as §1
# [25] = target: Gal(b1-4)GlcNAc(b1-2)[Gal(b1-4)GlcNAc(b1-4)]Man(a1-3)[Gal(b1-4)GlcNAc(b1-2)Man(a1-6)]Man(b1-4)GlcNAc(b1-4)GlcNAc
# Summary of the method: as §1
# [26] = target: Gal(b1-4)GlcNAc(b1-2)[Gal(b1-4)GlcNAc(b1-6)]Man(a1-6)[GlcNAc(b1-4)][Gal(b1-4)GlcNAc(b1-2)Man(a1-3)]Man(b1-4)GlcNAc(b1-4)GlcNAc
# Summary of the method: as §1
# [27] = target: Gal(b1-4)GlcNAc(b1-3)Gal(b1-4)GlcNAc(b1-6)[Gal(b1-3)]GalNAc
# Summary of the method: as §1
# [28] = target: Gal(b1-4)GlcNAc(b1-3)[GlcNAc(b1-6)]Gal(b1-4)GlcNAc
# Summary of the method: as §1
# [29] = target: Gal3S(b1-3)[Fuc(a1-4)]GlcNAc
# Summary of the method: as §1
# Gal6S(b1-4)Glc6S = target: Gal6S(b1-4)Glc6S
# Summary of the method: as §1
# GalNAc(b1-6)GalNAc = target: GalNAc(b1-6)GalNAc
# Summary of the method: as §1
# Glc(a1-6)Glc(a1-6)Glc = target: Glc(a1-6)Glc(a1-6)Glc
# Summary of the method: as §1
# [30] = target: GlcNAc(b1-2)[GlcNAc(b1-4)]Man(a1-3)[GlcNAc(b1-4)][GlcNAc(b1-2)Man(a1-6)]Man(b1-4)GlcNAc(b1-4)GlcNAc
# Summary of the method: as §1
# [31] = target: GlcNAc(b1-3)Gal(b1-3)GalNAc
# Summary of the method: as §1
# [32] = target: GlcNAc(b1-3)Gal(b1-4)GlcNAc(b1-3)Gal(b1-4)GlcNAc(b1-3)Gal(b1-4)GlcNAc(b1-3)Gal(b1-4)GlcNAc(b1-2)[GlcNAc(b1-3)Gal(b1-4)GlcNAc(b1-3)Gal(b1-4)GlcNAc(b1-3)Gal(b1-4)GlcNAc(b1-3)Gal(b1-4)GlcNAc(b1-6)]Man(a1-6)[GlcNAc(b1-3)Gal(b1-4)GlcNAc(b1-3)Gal(b1-4)GlcNAc(b1-3)Gal(b1-4)GlcNAc(b1-3)Gal(b1-4)GlcNAc(b1-2)Man(a1-3)]Man(b1-4)GlcNAc(b1-4)[Fuc(a1-6)]GlcNAc
# Summary of the method: as §1
# Man(a1-6)Man = target: Man(a1-6)Man
# Summary of the method: as §1
# [33] = target: Neu5Ac(a2-3)Gal(b1-4)GlcNAc(b1-3)Gal(b1-4)GlcNAc
# Summary of the method: as §1
# [34] = target: Neu5Ac(a2-3)Gal(b1-4)GlcNAc(b1-3)Gal(b1-4)GlcNAc(b1-6)[Gal(b1-3)]GalNAc
# Summary of the method: as §1
# [35] = target: Neu5Ac(a2-3)Gal(b1-4)GlcNAc(b1-6)[Gal(b1-3)]GalNAc
# Summary of the method: as §1
# [36] = target: Neu5Ac(a2-3)[GalNAc(b1-4)]Gal(b1-4)GlcNAc(b1-3)GalNAc
# Summary of the method: as §1
# [37] = target: Neu5Ac(a2-6)Gal(b1-4)GlcNAc(b1-2)Man(a1-3)[Neu5Ac(a2-3)Gal(b1-4)GlcNAc(b1-2)Man(a1-6)]Man(b1-4)GlcNAc(b1-4)GlcNAc
# Summary of the method: as §1
# [38] = target: Neu5Ac(a2-6)Gal(b1-4)GlcNAc(b1-2)Man(a1-6)[Man(a1-3)]Man(b1-4)GlcNAc(b1-4)GlcNAc
# Summary of the method: as §1
# [39] = target: Neu5Ac(a2-6)GalNAc(b1-4)GlcNAc
# Summary of the method: as §1
# [40] = target: Neu5Ac(a2-8)Neu5Ac(a2-8)Neu5Ac(a2-3)[GalNAc(b1-4)]Gal(b1-4)Glc
# Summary of the method: as §1
# Neu5Gc(a2-3)Gal(b1-4)Glc = target: Neu5Gc(a2-3)Gal(b1-4)Glc
# Summary of the method: as §1
# [41] = target: Neu5Gc(a2-8)Neu5Gc(a2-3)Gal(b1-4)GlcNAc(b1-3)Gal(b1-4)GlcNAc
# Summary of the method: as §1
binder,measurement,setting,value
LecB LY19 (Pseudomonas aeruginosa) (protein) MATQGVFTLPANTQFGVTAFANSAGTQTVNVQVNNETVATFTGQSTNNGIIGSKVLNSGGGGKVQILVSVNGRSSDLVSAQVILANELNFALVGSEDSTDNDYNDAVVVINWPLG,glycan array binding signal (z-score),[1],1.77
same,glycan array binding signal (z-score),[2],1.85
same,glycan array binding signal (z-score),[3],1.49
same,glycan array binding signal (z-score),[4],1.32
same,glycan array binding signal (z-score),Fuc(a1-2)Gal(b1-4)Glc,1.5
same,glycan array binding signal (z-score),Fuc(a1-2)Gal(b1-4)Glc6S,1.37
same,glycan array binding signal (z-score),[5],3.29
same,glycan array binding signal (z-score),[6],3.69
same,glycan array binding signal (z-score),[7],2.54
same,glycan array binding signal (z-score),[8],5.32
same,glycan array binding signal (z-score),[9],0.085
same,glycan array binding signal (z-score),[10],5.07
same,glycan array binding signal (z-score),[11],3.27
same,glycan array binding signal (z-score),[12],-0.452
same,glycan array binding signal (z-score),[13],0.089
same,glycan array binding signal (z-score),[14],9.41
same,glycan array binding signal (z-score),[15],-0.497
same,glycan array binding signal (z-score),[16],2.12
same,glycan array binding signal (z-score),[17],1.65
same,glycan array binding signal (z-score),[18],2.77
same,glycan array binding signal (z-score),Gal(a1-3)Gal,-0.538
same,glycan array binding signal (z-score),Gal(b1-2)Gal,-0.514
same,glycan array binding signal (z-score),[19],-0.55
same,glycan array binding signal (z-score),[20],-0.306
same,glycan array binding signal (z-score),[21],-0.553
same,glycan array binding signal (z-score),[22],0.2
same,glycan array binding signal (z-score),Gal(b1-3)GlcNAc6S,-0.533
same,glycan array binding signal (z-score),[23],3.35
same,glycan array binding signal (z-score),[24],4.05
same,glycan array binding signal (z-score),Gal(b1-4)GlcNAc,-0.551
same,glycan array binding signal (z-score),[25],-0.3
same,glycan array binding signal (z-score),[26],-0.542
same,glycan array binding signal (z-score),[27],-0.545
same,glycan array binding signal (z-score),[28],0.575
same,glycan array binding signal (z-score),[29],3.07
same,glycan array binding signal (z-score),Gal6S(b1-4)Glc6S,-0.533
same,glycan array binding signal (z-score),GalNAc(b1-6)GalNAc,-0.559
same,glycan array binding signal (z-score),Glc(a1-6)Glc(a1-6)Glc,-0.491
same,glycan array binding signal (z-score),[30],-0.556
same,glycan array binding signal (z-score),[31],-0.542
same,glycan array binding signal (z-score),[32],0.196
same,glycan array binding signal (z-score),Man(a1-6)Man,-0.329
same,glycan array binding signal (z-score),[33],-0.547
same,glycan array binding signal (z-score),[34],-0.554
same,glycan array binding signal (z-score),[35],-0.147
same,glycan array binding signal (z-score),[36],-0.553
same,glycan array binding signal (z-score),[37],-0.539
same,glycan array binding signal (z-score),[38],0.735
same,glycan array binding signal (z-score),[39],-0.55
same,glycan array binding signal (z-score),[40],-0.546
same,glycan array binding signal (z-score),Neu5Gc(a2-3)Gal(b1-4)Glc,-0.511
same,glycan array binding signal (z-score),[41],-0.556
